Reference: the supplement of paper PMC10849652
Targets with a hit are over-represented here; the source holds about 7,900 in all. About 0.6% of all pairs of compound and target were hits.

What was measured:
Assay in all cases: log2 fold change, soluble protein after heating vs DMSO (PISA); higher = thermal stabilisation; K562 cells, 10 uM, 30 min; active = over 0.2 and 3.5 SD of the protein, either way, in both replicates (recomputed)
[1] = compound: C1=CC=C(C=C1)[C@H](COC2=CC3=C(C=C2)NC(=O)N3)NC(=O)C4=CC=CN(C4=O)CC5=CC(=C(C=C5)F)F
In short: (§1)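 Quantification of soluble protein used TMTpro 16plex LC-MS/MS, with channel sums equalised. Samples were the supernatant after 21,000xg for 90 min of pooled aliquots from K562 cells (2×10^6 cells/mL) treated with 10 μM compound for 30 min, heated for 3 min over 48°C-58°C, and extracted in PBS with 0.5% NP-40 at 4°C. Values, from duplicates, describe thermal stability against control samples on a log2 fold-change scale.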

[2] = compound: CC1=C(SC2=C1C(=N[C@H](C3=NN=C(N32)C)CC(=O)N)C4=CC=C(C=C4)Cl)C
In short: as §1

[3] = compound: CC1=C2C(=CC=C1)N=C(N(C2=O)C3=CC=CC=C3C)CN4C=NC5=C(N=CN=C54)N
In short: as §1

[4] = compound: Cc1sc2c(c1C)C(c1ccc(Cl)cc1)=N[C@@H](CC(=O)OC(C)(C)C)c1nnc(C)n1-2
In short: as §1

[5] = compound: c1ccc([C@@H]2C[C@H]2NC2CCNCC2)cc1
In short: as §1

Measured: log2 fold change

TRAPPC8 (UniProt Q9Y2L5)
inactive: [1] -0.01 | [2] 0.05 | [3] 0.046 | [4] 0.012 | [5] -0.018

USP15 (UniProt Q9Y4E8)
inactive: [1] -0.038 | [2] 0.035 | [3] 0.059 | [4] 0.008 | [5] -0.016

TMEM8A (UniProt Q9HCN3)
inactive: [1] 0.017 | [2] 0.038 | [3] -0.011 | [4] 0.038 | [5] 0.094

USP25 isoform 3 (UniProt Q9UHP3)
inactive: [1] -0.02 | [2] 0.024 | [3] 0.068 | [4] -0.007 | [5] -0.007

UBXN8 (UniProt O00124)
inactive: [1] 0.3 | [2] -0.074 | [3] 0.192 | [4] 0.099 | [5] -0.055

UFM1 (UniProt P61960)
Chain of UniProt P61960 (P61960 whole entry, looked up): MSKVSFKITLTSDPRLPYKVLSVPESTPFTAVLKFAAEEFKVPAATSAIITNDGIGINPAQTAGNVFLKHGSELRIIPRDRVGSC
inactive: [1] -0.019 | [2] 0.363 | [3] 0.049 | [4] -0.164 | [5] 0.083

WDR7 (UniProt Q9Y4E6)
inactive: [1] -0.037 | [2] 0.013 | [3] -0.068 | [4] -0.131 | [5] -0.093

VPS13B (UniProt Q7Z7G8)
inactive: [1] 0 | [2] -0.008 | [3] 0.068 | [4] -0.057 | [5] 0.031

WARS1 (UniProt G3V227)
inactive: [1] 0.09 | [2] -0.089 | [3] 0.042 | [4] 0.333 | [5] -0.185

VPS35L (UniProt Q7Z3J2)
Chain of UniProt Q7Z3J2 (Q7Z3J2 whole entry, looked up): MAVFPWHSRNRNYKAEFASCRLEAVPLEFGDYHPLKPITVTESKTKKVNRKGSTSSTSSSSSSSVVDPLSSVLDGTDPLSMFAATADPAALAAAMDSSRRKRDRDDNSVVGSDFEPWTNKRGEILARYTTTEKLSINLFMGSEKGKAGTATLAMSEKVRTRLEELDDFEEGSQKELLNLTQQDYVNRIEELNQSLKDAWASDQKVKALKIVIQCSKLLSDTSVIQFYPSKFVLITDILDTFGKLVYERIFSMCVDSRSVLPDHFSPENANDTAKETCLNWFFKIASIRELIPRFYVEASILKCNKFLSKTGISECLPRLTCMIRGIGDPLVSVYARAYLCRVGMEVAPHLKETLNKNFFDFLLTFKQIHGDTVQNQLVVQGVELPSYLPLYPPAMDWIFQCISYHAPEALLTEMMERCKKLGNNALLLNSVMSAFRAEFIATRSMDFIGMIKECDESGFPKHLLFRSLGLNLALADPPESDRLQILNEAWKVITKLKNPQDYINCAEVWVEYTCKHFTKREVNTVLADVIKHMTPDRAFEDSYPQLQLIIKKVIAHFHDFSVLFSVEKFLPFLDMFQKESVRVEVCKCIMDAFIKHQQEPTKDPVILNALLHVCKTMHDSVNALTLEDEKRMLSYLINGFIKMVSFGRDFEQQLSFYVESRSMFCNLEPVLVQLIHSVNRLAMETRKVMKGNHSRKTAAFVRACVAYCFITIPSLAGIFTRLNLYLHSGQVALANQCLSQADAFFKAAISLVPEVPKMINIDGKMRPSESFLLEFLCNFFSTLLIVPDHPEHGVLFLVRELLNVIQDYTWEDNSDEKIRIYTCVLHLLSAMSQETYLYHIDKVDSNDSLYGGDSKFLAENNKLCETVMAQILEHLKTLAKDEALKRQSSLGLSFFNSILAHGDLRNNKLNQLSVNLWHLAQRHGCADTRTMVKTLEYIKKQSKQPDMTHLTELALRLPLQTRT
inactive: [1] -0.046 | [2] -0.13 | [3] 0.011 | [4] -0.024 | [5] 0

TPP1 (UniProt O14773)
Chain of UniProt O14773 (O14773 whole entry, looked up): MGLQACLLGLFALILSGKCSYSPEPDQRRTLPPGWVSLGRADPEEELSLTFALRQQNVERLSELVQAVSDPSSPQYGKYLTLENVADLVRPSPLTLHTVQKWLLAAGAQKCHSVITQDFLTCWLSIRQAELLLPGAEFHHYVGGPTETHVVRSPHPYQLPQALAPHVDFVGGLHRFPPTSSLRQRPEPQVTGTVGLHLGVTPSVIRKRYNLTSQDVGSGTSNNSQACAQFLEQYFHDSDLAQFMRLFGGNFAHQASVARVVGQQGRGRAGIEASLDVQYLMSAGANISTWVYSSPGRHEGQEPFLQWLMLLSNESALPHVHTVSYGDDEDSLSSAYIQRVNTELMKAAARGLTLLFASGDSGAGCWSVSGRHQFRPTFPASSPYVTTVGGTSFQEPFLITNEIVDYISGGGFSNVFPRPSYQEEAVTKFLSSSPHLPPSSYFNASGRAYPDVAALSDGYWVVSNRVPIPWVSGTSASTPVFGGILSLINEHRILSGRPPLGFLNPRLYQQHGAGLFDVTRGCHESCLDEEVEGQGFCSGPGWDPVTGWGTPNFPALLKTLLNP
inactive: [1] 0.019 | [2] 0.048 | [3] -0.02 | [4] 0.036 | [5] -0.067

WDR62 isoform 4 (UniProt O43379)
Chain of UniProt O43379 (O43379 whole entry, looked up): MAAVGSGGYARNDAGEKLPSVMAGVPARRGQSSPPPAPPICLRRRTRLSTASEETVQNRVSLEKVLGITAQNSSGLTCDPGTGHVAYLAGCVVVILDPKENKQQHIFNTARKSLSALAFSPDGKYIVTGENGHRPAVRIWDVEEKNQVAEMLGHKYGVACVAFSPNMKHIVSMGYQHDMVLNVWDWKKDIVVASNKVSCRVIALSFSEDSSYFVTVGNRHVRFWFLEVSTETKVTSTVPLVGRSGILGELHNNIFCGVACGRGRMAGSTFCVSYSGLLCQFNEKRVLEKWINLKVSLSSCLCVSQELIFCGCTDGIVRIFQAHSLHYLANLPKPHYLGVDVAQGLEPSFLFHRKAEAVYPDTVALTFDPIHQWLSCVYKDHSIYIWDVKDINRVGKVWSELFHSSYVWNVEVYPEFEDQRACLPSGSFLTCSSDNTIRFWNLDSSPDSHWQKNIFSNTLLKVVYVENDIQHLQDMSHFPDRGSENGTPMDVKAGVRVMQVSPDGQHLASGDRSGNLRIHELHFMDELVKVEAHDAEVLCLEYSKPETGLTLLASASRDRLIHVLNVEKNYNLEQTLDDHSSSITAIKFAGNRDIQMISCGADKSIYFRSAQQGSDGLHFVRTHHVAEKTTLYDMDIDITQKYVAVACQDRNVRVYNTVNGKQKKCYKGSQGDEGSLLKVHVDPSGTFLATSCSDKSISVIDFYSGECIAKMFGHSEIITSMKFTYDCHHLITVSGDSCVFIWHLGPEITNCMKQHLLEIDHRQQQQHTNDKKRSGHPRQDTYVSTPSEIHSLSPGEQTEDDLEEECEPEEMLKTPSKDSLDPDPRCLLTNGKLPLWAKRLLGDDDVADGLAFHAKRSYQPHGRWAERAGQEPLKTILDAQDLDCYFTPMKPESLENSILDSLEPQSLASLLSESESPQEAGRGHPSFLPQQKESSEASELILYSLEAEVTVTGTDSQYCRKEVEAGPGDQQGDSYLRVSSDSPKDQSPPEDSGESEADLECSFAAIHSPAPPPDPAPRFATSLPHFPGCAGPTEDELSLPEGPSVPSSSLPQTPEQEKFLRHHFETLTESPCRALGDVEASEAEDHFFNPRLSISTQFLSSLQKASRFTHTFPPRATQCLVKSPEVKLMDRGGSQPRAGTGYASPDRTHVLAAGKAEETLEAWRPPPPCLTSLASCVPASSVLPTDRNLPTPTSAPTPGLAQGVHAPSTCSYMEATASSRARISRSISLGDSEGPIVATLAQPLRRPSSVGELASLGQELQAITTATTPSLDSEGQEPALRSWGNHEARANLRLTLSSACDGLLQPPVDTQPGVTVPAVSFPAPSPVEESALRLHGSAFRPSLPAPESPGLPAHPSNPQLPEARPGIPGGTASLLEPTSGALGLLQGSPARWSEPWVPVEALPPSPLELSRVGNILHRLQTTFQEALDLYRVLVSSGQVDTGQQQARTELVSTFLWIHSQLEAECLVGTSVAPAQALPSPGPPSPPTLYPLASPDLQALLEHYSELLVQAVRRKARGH
inactive: [1] 0.007 | [2] 0.027 | [3] 0.031 | [4] 0.004 | [5] 0.009

VRK2 (UniProt Q86Y07)
inactive: [1] 0.001 | [2] 0.004 | [3] 0.011 | [4] 0.005 | [5] -0.083

TRAPPC3 (UniProt O43617)
inactive: [1] -0.025 | [2] 0.03 | [3] 0.036 | [4] -0.024 | [5] 0.007

WDR4 (UniProt P57081)
inactive: [1] -0.074 | [2] 0.048 | [3] -0.004 | [4] -0.025 | [5] -0.008

UBE2D1 (UniProt P51668)
Chain of UniProt P51668 (P51668 whole entry, looked up): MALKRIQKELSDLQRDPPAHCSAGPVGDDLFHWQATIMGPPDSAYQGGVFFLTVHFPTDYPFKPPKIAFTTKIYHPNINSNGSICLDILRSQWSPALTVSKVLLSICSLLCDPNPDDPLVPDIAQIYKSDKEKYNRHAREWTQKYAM
inactive: [1] -0.053 | [2] -0.014 | [3] 0.065 | [4] -0.081 | [5] -0.035

UBE4A isoform 2 (UniProt Q14139)
inactive: [1] -0.051 | [2] -0.067 | [3] 0.013 | [4] 0.013 | [5] 0.081

TXNRD1 (UniProt Q16881)
inactive: [1] -0.066 | [2] 0.086 | [3] 0.023 | [4] -0.031 | [5] -0.032

WNK1 isoform 7 (UniProt Q9H4A3)
inactive: [1] -0.011 | [2] 0.023 | [3] 0.049 | [4] -0.007 | [5] -0.003

TOM1L1 (UniProt O75674)
inactive: [1] -0.019 | [2] 0.045 | [3] 0.034 | [4] 0.009 | [5] 0.023

UBAP2L isoform 5 (UniProt Q14157)
inactive: [1] 0.055 | [2] 0.036 | [3] 0 | [4] -0.016 | [5] 0.017

UBE2S (UniProt Q16763)
inactive: [1] 0.002 | [2] 0.053 | [3] 0.106 | [4] 0 | [5] 0.013

TRIP10 (UniProt Q15642)
inactive: [1] 0.016 | [2] 0.005 | [3] 0.081 | [4] 0.014 | [5] 0.037

TPR (UniProt P12270)
inactive: [1] 0.053 | [2] 0.014 | [3] 0.001 | [4] 0.083 | [5] 0.043

XIAP (UniProt P98170)
inactive: [1] 0.05 | [2] 0.003 | [3] 0 | [4] 0.048 | [5] 0.002

TNPO1 (UniProt Q92973)
inactive: [1] -0.017 | [2] 0.008 | [3] -0.012 | [4] -0.009 | [5] 0.018

VPS28 (UniProt Q9UK41)
inactive: [1] -0.075 | [2] 0.023 | [3] 0.064 | [4] 0.011 | [5] -0.01

TRMT61A (UniProt Q96FX7)
inactive: [1] 0.157 | [2] -0.033 | [3] -0.051 | [4] 0.141 | [5] -0.049

UTP4 (UniProt Q969X6)
inactive: [1] 0.009 | [2] 0.039 | [3] -0.044 | [4] 0.004 | [5] -0.021

TMEM70 (UniProt Q9BUB7)
inactive: [1] -0.002 | [2] 0.065 | [3] 0.057 | [4] -0.05 | [5] -0.002

TMEM208 (UniProt Q9BTX3)
inactive: [1] -0.101 | [2] 0.02 | [3] 0.088 | [4] -0.14 | [5] 0.031

UBIAD1 (UniProt Q9Y5Z9)
inactive: [1] 0.012 | [2] 0.029 | [3] 0.068 | [4] -0.074 | [5] 0.093

TRIM44 (UniProt Q96DX7)
inactive: [1] -0.027 | [2] 0.008 | [3] -0.002 | [4] -0.006 | [5] 0.012

UTP3 (UniProt Q9NQZ2)
Chain of UniProt Q9NQZ2 (Q9NQZ2 whole entry, looked up): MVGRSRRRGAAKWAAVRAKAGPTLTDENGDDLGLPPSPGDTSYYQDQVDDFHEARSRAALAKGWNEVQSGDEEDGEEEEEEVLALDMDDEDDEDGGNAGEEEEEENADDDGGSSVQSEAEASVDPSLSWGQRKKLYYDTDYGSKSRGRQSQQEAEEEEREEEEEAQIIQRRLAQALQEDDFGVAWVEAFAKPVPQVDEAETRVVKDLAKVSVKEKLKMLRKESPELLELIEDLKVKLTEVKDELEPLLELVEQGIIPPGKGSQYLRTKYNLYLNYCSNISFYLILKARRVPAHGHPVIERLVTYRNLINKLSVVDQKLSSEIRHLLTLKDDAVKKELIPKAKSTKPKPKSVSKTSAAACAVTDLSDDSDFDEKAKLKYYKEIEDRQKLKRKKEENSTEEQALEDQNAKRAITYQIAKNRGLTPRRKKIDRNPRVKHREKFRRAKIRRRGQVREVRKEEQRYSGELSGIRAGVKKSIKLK
inactive: [1] 0.049 | [2] -0.312 | [3] -0.041 | [4] 0.042 | [5] -0.007

USP48 isoform 8 (UniProt Q86UV5)
Chain of UniProt Q86UV5 (Q86UV5 whole entry, looked up): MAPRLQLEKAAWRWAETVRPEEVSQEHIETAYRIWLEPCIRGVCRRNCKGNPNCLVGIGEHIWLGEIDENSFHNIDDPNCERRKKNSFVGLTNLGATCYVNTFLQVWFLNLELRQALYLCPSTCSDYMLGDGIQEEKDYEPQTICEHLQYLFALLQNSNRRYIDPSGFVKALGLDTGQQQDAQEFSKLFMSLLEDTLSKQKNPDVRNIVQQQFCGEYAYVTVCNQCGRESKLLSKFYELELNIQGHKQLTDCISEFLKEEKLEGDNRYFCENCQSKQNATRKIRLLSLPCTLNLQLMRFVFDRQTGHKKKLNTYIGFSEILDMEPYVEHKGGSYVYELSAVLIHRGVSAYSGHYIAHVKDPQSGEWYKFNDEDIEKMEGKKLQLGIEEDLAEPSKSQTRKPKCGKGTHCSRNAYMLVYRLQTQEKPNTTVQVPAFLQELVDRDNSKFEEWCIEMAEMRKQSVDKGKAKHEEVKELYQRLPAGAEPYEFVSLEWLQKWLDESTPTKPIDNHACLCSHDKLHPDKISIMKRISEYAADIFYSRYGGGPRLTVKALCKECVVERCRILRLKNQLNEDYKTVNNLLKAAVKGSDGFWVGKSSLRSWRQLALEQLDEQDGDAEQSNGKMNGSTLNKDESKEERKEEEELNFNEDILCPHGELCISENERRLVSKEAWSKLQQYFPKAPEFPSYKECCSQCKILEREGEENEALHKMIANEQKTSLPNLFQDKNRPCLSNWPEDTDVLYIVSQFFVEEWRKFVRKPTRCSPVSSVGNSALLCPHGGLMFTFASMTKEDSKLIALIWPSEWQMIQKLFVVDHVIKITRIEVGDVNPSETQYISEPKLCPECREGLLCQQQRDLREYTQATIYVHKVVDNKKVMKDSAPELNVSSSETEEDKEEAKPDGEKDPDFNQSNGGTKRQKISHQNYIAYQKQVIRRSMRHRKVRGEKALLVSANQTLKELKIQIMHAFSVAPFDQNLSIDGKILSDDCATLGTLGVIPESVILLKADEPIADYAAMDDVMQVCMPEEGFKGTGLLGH
inactive: [1] -0.073 | [2] 0.106 | [3] 0.191 | [4] -0.012 | [5] 0.119

TMEM189-UBE2V1 (UniProt I3L0A0)
inactive: [1] -0.047 | [2] 0.02 | [3] 0.102 | [4] -0.02 | [5] 0.048

UBXN10 (UniProt Q96LJ8)
inactive: [1] 0.011 | [2] 0.014 | [3] 0.024 | [4] 0.018 | [5] 0.063

UBA1 (UniProt P22314)
inactive: [1] -0.162 | [2] 0.044 | [3] 0.134 | [4] 0.044 | [5] -0.08

TSFM (UniProt P43897)
inactive: [1] -0.17 | [2] 0.03 | [3] 0.177 | [4] -0.138 | [5] 0.012

UFM1 isoform 2 (UniProt P61960)
inactive: [1] -0.032 | [2] -0.009 | [3] 0.066 | [4] -0.069 | [5] -0.048

TMEM177 (UniProt Q53S58)
inactive: [1] 0.036 | [2] -0.01 | [3] -0.164 | [4] -0.001 | [5] -0.002

UBE3D (UniProt Q7Z6J8)
inactive: [1] 0.034 | [2] 0.057 | [3] 0.001 | [4] -0.051 | [5] 0.009

U2AF1 isoform 2 (UniProt Q01081)
inactive: [1] 0.021 | [2] 0.03 | [3] 0.11 | [4] -0.02 | [5] 0.035

UHRF1BP1L (UniProt A0JNW5)
inactive: [1] 0.024 | [2] 0.099 | [3] 0.05 | [4] -0.027 | [5] -0.018

TXN2 (UniProt Q99757)
Chain of UniProt Q99757 (Q99757 whole entry, looked up): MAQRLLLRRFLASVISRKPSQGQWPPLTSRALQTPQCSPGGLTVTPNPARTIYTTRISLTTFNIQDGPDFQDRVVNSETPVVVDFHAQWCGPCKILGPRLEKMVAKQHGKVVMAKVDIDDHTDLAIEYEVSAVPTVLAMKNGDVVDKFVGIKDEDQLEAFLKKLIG
inactive: [1] 0.027 | [2] 0.144 | [3] 0.039 | [4] -0.079 | [5] -0.067

UBR2 (UniProt Q8IWV8)
inactive: [1] -0.16 | [2] 0.04 | [3] 0.009 | [4] -0.014 | [5] -0.28
